Experimental data taken from paper PMC11006913.
Where a chain is given by its changes, count along the chain named.

Legend:
Assay in all cases: PBM; 200 nM protein, PBS
Settings in all cases: dsDNA, one strand shown
[1] = target: T1, VENTX (Homo sapiens, UniProt O95231 78-163, R121Q)
T1 sequence: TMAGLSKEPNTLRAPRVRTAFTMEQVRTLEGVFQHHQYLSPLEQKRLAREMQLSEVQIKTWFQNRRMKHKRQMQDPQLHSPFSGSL

[2] = target: T2, VENTX (Homo sapiens, UniProt O95231 78-163)
T2 sequence: T1 sequence with Q44R

[3] = target: HOXC10 (Homo sapiens, UniProt Q9NYD6 254-340)
[4] = target: T3, VENTX (Homo sapiens, UniProt O95231 78-163, Y115F)
T3 sequence: T1 sequence with Y38F, Q44R

[5] = target: HOXA2 (Homo sapiens, UniProt O43364 129-215, R185T)
[6] = target: HOXA2 (Homo sapiens, UniProt O43364 129-215, R185K)
[7] = target: HOXC10 (Homo sapiens, UniProt Q9NYD6 254-340, K271E)
[8] = target: HOXA2 (Homo sapiens, UniProt O43364 129-215, Y150S)
[9] = target: HOXA2 (Homo sapiens, UniProt O43364 129-215)
[10] = target: PRRX1 (Homo sapiens, UniProt P54821 80-166, F113S)
[11] = target: PRRX1 (Homo sapiens, UniProt P54821 80-166)
[12] = target: ALX4 (Homo sapiens, UniProt Q9H161 200-286)
[13] = target: ALX4 (Homo sapiens, UniProt Q9H161 200-286, Q225E)
[14] = target: ALX3 (Homo sapiens, UniProt O95076 139-225, N203Q)
[15] = target: ALX3 (Homo sapiens, UniProt O95076 139-225)
[16] = target: ALX3 (Homo sapiens, UniProt O95076 139-225, L168Q)
[17] = target: ALX3 (Homo sapiens, UniProt O95076 139-225, L168V)
[18] = target: ALX3 (Homo sapiens, UniProt O95076 139-225, N203S)
[19] = target: T4, PAX4 (Homo sapiens, UniProt O43316 9-242, R200K)
T4 sequence: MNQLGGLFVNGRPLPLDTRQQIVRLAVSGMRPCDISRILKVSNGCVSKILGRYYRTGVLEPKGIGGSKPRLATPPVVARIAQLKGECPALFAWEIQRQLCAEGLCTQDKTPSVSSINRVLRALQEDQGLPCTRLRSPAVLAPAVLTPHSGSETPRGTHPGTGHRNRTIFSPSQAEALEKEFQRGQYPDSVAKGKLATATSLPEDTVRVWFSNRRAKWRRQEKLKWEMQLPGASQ

[20] = target: T5, PAX4 (Homo sapiens, UniProt O43316 9-242)
T5 sequence: T4 sequence with K192R

[21] = target: HOXB9 (Homo sapiens, UniProt P17482 171-250)
[22] = target: T6, PAX4 (Homo sapiens, UniProt O43316 9-242, R200Q)
T6 sequence: T4 sequence with K192Q

[23] = target: T7, PAX4 (Homo sapiens, UniProt O43316 9-242, F177V)
T7 sequence: T4 sequence with F169V, K192R

[24] = target: T8, PAX4 (Homo sapiens, UniProt O43316 9-242, F177Y)
T8 sequence: T4 sequence with F169Y, K192R

[25] = target: HOXB9 (Homo sapiens, UniProt P17482 171-250, R186Q)
[26] = target: T9, PAX4 (Homo sapiens, UniProt O43316 9-242, R227W)
T9 sequence: T4 sequence with K192R, R219W

HOXA2 (Homo sapiens, UniProt O43364 129-215, Y150S), sequence (O43364 129-215 Y150S): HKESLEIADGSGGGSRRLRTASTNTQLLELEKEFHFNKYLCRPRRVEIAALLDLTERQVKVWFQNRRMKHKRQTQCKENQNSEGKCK
HOXA2 (Homo sapiens, UniProt O43364 129-215, R185K), sequence (O43364 129-215 R185K): as the sequence (O43364 129-215 Y150S) above, with S22Y, R57K counted along it
HOXA2 (Homo sapiens, UniProt O43364 129-215, R185T), sequence (O43364 129-215 R185T): as the sequence (O43364 129-215 Y150S) above, with S22Y, R57T counted along it
HOXA2 (Homo sapiens, UniProt O43364 129-215), sequence (O43364 129-215): as the sequence (O43364 129-215 Y150S) above, with S22Y counted along it
ALX4 (Homo sapiens, UniProt Q9H161 200-286, Q225E), sequence (Q9H161 200-286 Q225E): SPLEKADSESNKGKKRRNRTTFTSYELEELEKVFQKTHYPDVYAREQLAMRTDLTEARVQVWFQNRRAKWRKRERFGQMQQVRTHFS
ALX4 (Homo sapiens, UniProt Q9H161 200-286), sequence (Q9H161 200-286): as the sequence (Q9H161 200-286 Q225E) above, with E26Q counted along it
ALX3 (Homo sapiens, UniProt O95076 139-225, L168V), sequence (O95076 139-225 L168V): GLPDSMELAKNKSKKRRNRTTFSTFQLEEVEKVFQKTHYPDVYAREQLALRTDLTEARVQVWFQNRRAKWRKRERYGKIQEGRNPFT
ALX3 (Homo sapiens, UniProt O95076 139-225), sequence (O95076 139-225): as the sequence (O95076 139-225 L168V) above, with V30L counted along it
PRRX1 (Homo sapiens, UniProt P54821 80-166, F113S), sequence (P54821 80-166 F113S): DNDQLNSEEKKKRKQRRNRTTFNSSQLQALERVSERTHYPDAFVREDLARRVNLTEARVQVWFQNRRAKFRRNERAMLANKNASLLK
ALX3 (Homo sapiens, UniProt O95076 139-225, N203S), sequence (O95076 139-225 N203S): as the sequence (O95076 139-225 L168V) above, with V30L, N65S counted along it
ALX3 (Homo sapiens, UniProt O95076 139-225, L168Q), sequence (O95076 139-225 L168Q): as the sequence (O95076 139-225 L168V) above, with V30Q counted along it
HOXC10 (Homo sapiens, UniProt Q9NYD6 254-340), sequence (Q9NYD6 254-340): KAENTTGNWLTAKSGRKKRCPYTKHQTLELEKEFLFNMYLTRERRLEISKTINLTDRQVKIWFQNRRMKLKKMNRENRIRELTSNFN
HOXB9 (Homo sapiens, UniProt P17482 171-250), sequence (P17482 171-250): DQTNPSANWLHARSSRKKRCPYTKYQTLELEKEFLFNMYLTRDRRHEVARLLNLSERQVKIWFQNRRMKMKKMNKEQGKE
HOXB9 (Homo sapiens, UniProt P17482 171-250, R186Q), sequence (P17482 171-250 R186Q): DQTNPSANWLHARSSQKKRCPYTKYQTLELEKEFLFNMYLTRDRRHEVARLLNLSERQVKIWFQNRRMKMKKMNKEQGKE
ALX3 (Homo sapiens, UniProt O95076 139-225, N203Q), sequence (O95076 139-225 N203Q): as the sequence (O95076 139-225 L168V) above, with V30L, N65Q counted along it
PRRX1 (Homo sapiens, UniProt P54821 80-166), sequence (P54821 80-166): as the sequence (P54821 80-166 F113S) above, with S34F counted along it
HOXC10 (Homo sapiens, UniProt Q9NYD6 254-340, K271E), sequence (Q9NYD6 254-340 K271E): as the sequence (Q9NYD6 254-340) above, with K18E counted along it

## CACTGGGG
[1]
  binding signal: 7.92 upbm affinity estimate (log intensity, higher = more binding, comparable within an allelic series)
[2]
  binding signal: 7.73 upbm affinity estimate (log intensity, higher = more binding, comparable within an allelic series)
[3]
  binding signal: 10 upbm affinity estimate (log intensity, higher = more binding, comparable within an allelic series)
[4]
  binding signal: 7.93 upbm affinity estimate (log intensity, higher = more binding, comparable within an allelic series)
[5]
  binding signal: 7.07 upbm affinity estimate (log intensity, higher = more binding, comparable within an allelic series)
[6]
  binding signal: 10.1 upbm affinity estimate (log intensity, higher = more binding, comparable within an allelic series)
[7]
  binding signal: 10 upbm affinity estimate (log intensity, higher = more binding, comparable within an allelic series)
[8]
  binding signal: 10.4 upbm affinity estimate (log intensity, higher = more binding, comparable within an allelic series)
[9]
  binding signal: 7.07 upbm affinity estimate (log intensity, higher = more binding, comparable within an allelic series)

## CCGAGTCC
[1]
  binding signal: 8.15 upbm affinity estimate (log intensity, higher = more binding, comparable within an allelic series)
[2]
  binding signal: 8.13 upbm affinity estimate (log intensity, higher = more binding, comparable within an allelic series)
[10]
  binding signal: 9.18 upbm affinity estimate (log intensity, higher = more binding, comparable within an allelic series)
[4]
  binding signal: 8.08 upbm affinity estimate (log intensity, higher = more binding, comparable within an allelic series)
[11]
  binding signal: 9.67 upbm affinity estimate (log intensity, higher = more binding, comparable within an allelic series)

## CCCAGAGG
[1]
  binding signal: 7.95 upbm affinity estimate (log intensity, higher = more binding, comparable within an allelic series)
[2]
  binding signal: 7.77 upbm affinity estimate (log intensity, higher = more binding, comparable within an allelic series)
[12]
  binding signal: 8.01 upbm affinity estimate (log intensity, higher = more binding, comparable within an allelic series)
[4]
  binding signal: 7.81 upbm affinity estimate (log intensity, higher = more binding, comparable within an allelic series)
[13]
  binding signal: 8 upbm affinity estimate (log intensity, higher = more binding, comparable within an allelic series)
[5]
  binding signal: 7.09 upbm affinity estimate (log intensity, higher = more binding, comparable within an allelic series)
[14]
  binding signal: 7.67 upbm affinity estimate (log intensity, higher = more binding, comparable within an allelic series)
[6]
  binding signal: 10.2 upbm affinity estimate (log intensity, higher = more binding, comparable within an allelic series)
[15]
  binding signal: 7.71 upbm affinity estimate (log intensity, higher = more binding, comparable within an allelic series)
[16]
  binding signal: 7.65 upbm affinity estimate (log intensity, higher = more binding, comparable within an allelic series)
[17]
  binding signal: 7.63 upbm affinity estimate (log intensity, higher = more binding, comparable within an allelic series)
[8]
  binding signal: 10.3 upbm affinity estimate (log intensity, higher = more binding, comparable within an allelic series)
[18]
  binding signal: 7.62 upbm affinity estimate (log intensity, higher = more binding, comparable within an allelic series)
[9]
  binding signal: 7.15 upbm affinity estimate (log intensity, higher = more binding, comparable within an allelic series)

## CCCATTAC
[1]
  binding signal: 11.4 upbm affinity estimate (log intensity, higher = more binding, comparable within an allelic series)
[2]
  binding signal: 12.4 upbm affinity estimate (log intensity, higher = more binding, comparable within an allelic series)
[4]
  binding signal: 11.2 upbm affinity estimate (log intensity, higher = more binding, comparable within an allelic series)

## CCGAATTA
[1]
  binding signal: 10.1 upbm affinity estimate (log intensity, higher = more binding, comparable within an allelic series)
[2]
  binding signal: 10.6 upbm affinity estimate (log intensity, higher = more binding, comparable within an allelic series)
[19]
  binding signal: 11.8 upbm affinity estimate (log intensity, higher = more binding, comparable within an allelic series)
[4]
  binding signal: 9.98 upbm affinity estimate (log intensity, higher = more binding, comparable within an allelic series)
[20]
  binding signal: 12.4 upbm affinity estimate (log intensity, higher = more binding, comparable within an allelic series)
[21]
  binding signal: 10.1 upbm affinity estimate (log intensity, higher = more binding, comparable within an allelic series)
[22]
  binding signal: 11.8 upbm affinity estimate (log intensity, higher = more binding, comparable within an allelic series)
[23]
  binding signal: 10.4 upbm affinity estimate (log intensity, higher = more binding, comparable within an allelic series)
[24]
  binding signal: 11.1 upbm affinity estimate (log intensity, higher = more binding, comparable within an allelic series)
[25]
  binding signal: 10 upbm affinity estimate (log intensity, higher = more binding, comparable within an allelic series)
[26]
  binding signal: 10.9 upbm affinity estimate (log intensity, higher = more binding, comparable within an allelic series)
